Measurements published in PubChem BioAssay AID1159580 (chemical genetic matrix, 2015).
Out of some 5,500 compounds screened, about 2,000 (36%) were called active. Not shown: some 18% with an inconclusive outcome. No stated cut-off is given here; in the data, active means normalized growth mostly below about 0.91 (no sharp cut-off); inconclusive means no clear call, values can overlap the other calls; inactive means mostly above about 0.92. The list shows a part of the results.

Assay: chemical genetic growth profiling, strain panel (AID 1159580);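 further: tested at 20 µM; growth read once vehicle control cultures reached saturation at 30 °C; 1 = growth at the plate median or of vehicle wells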
Settings: S. cerevisiae deletion strains, growth OD

Measured: normalized growth

CC(=O)Oc1ccc(-c2cc(=O)c3c(OC(C)=O)cc(OC(C)=O)cc3o2)cc1
inactive: locus YAL021C, strain ccr4, stronger effect = lower value 0.975 | locus YAL026C, strain drs2, stronger effect = lower value 0.947 | locus YAL030W, strain snc1, stronger effect = lower value 0.975 | locus YBL061C, strain skt5, stronger effect = lower value 0.965 | locus YBR009C, strain hhf1, stronger effect = lower value 0.96 | locus YBR023C, strain chs3, stronger effect = lower value 0.951 | locus YBR171W, strain sec66, stronger effect = lower value 0.955 | locus YBR231C, strain swc5, stronger effect = lower value 0.968 | locus YBR279W, strain paf1, stronger effect = lower value 0.974 | locus YCL011C, strain gbp2, stronger effect = lower value 0.963 | locus YCL016C, strain dcc1, stronger effect = lower value 0.974 | locus YCL061C, strain MRC1, stronger effect = lower value 0.988 | locus YCL069W, strain vba3, stronger effect = lower value 0.964 | locus YCR088W, strain abp1, stronger effect = lower value 0.966 | locus YDL005C, strain med2, stronger effect = lower value 0.977 | locus YDL040C, strain nat1, stronger effect = lower value 0.966 | locus YDR001C, strain nth1, stronger effect = lower value 0.965 | locus YDR069C, strain doa4, stronger effect = lower value 0.95 | locus YDR137W, strain rgp1, stronger effect = lower value 1 | locus YDR159W, strain sac3, stronger effect = lower value 0.935 | locus YDR195W, strain ref2 0.942 | locus YDR297W, strain sur2, stronger effect = lower value 0.976 | locus YDR334W, strain swr1, stronger effect = lower value 0.958 | locus YDR335W, strain msn5, stronger effect = lower value 0.982 | locus YDR392W, strain spt3, stronger effect = lower value 0.906 | locus YEL003W, strain gim4, stronger effect = lower value 0.961 | locus YEL037C, strain rad23, stronger effect = lower value 0.952 | locus YEL061C, strain CIN8 (second series), stronger effect = lower value 0.958 | locus YER015W, strain faa2, stronger effect = lower value 0.984 | locus YER016W, strain bim1, stronger effect = lower value 0.976 | locus YER111C, strain swi4, stronger effect = lower value 0.953 | locus YER155C, strain BEM2 (second series), stronger effect = lower value 0.957 | locus YFR010W, strain ubp6, stronger effect = lower value 0.957 | locus YGL167C, strain pmr1, stronger effect = lower value 0.965 | locus YGL173C, strain kem1, stronger effect = lower value 0.983 | locus YGL227W, strain vid30, stronger effect = lower value 0.955 | locus YGL240W, strain doc1, stronger effect = lower value 0.962 | locus YGL253W, strain hxk2, stronger effect = lower value 0.973 | locus YHR013C, strain ard1, stronger effect = lower value 0.92 | locus YHR027C, strain rpn1, stronger effect = lower value 0.982 | locus YHR142W, strain chs7, stronger effect = lower value 0.973 | locus YJL092W, strain hpr5, stronger effect = lower value 0.982 | locus YJL095W, strain BCK1 (second series), stronger effect = lower value 0.988 | locus YJL115W, strain asf1, stronger effect = lower value 0.954 | locus YJL129C, strain trk1, stronger effect = lower value 0.95 | locus YJL154C, strain vps35, stronger effect = lower value 0.961 | locus YJL164C, strain tpk1, stronger effect = lower value 0.964 | locus YJL166W, strain qcr8, stronger effect = lower value 0.971 | locus YJL187C, strain SWE1, stronger effect = lower value 0.976 | locus YKL160W, strain elf1, stronger effect = lower value 1.01 | locus YKR026C, strain gcn3, stronger effect = lower value 0.949 | locus YKR091W, strain srl3, stronger effect = lower value 0.97 | locus YLL001W, strain dnm1, stronger effect = lower value 0.997 | locus YLL026W, stronger effect = lower value 0.973 | locus YLL041C, strain sdh2, stronger effect = lower value 0.98 | locus YLR027C, strain aat2, stronger effect = lower value 0.96 | locus YLR221C, strain rsa3, stronger effect = lower value 0.958 | locus YLR258W, strain gsy2, stronger effect = lower value 0.977 | locus YLR262C, strain YPT6 (second series), stronger effect = lower value 0.999 | locus YLR320W, strain mms22, stronger effect = lower value 0.958 | locus YLR342W, strain FKS1, stronger effect = lower value 0.968 | locus YLR357W, strain rsc2, stronger effect = lower value 0.902 | locus YLR370C, strain arc18, stronger effect = lower value 0.958 | locus YLR384C, strain iki3, stronger effect = lower value 0.966 | locus YML120C, strain ndi1, stronger effect = lower value 0.967 | locus YMR058W, strain fet3, stronger effect = lower value 0.965 | locus YMR125W, strain sto1, stronger effect = lower value 0.955 | locus YMR129W, stronger effect = lower value 0.967 | locus YMR205C, strain PFK2, stronger effect = lower value 0.941 | locus YMR231W, strain pep5, stronger effect = lower value 0.975 | locus YNL071W, strain lat1, stronger effect = lower value 0.967 | locus YNL209W, strain ssb2, stronger effect = lower value 0.979 | locus YNL248C, strain rpa49, stronger effect = lower value 0.979 | locus YNL322C, strain KRE1 (second series), stronger effect = lower value 0.95 | locus YNR049C, strain mso1, stronger effect = lower value 0.953 | locus YOR001W, strain rrp6, stronger effect = lower value 0.987 | locus YOR070C, strain gyp1, stronger effect = lower value 0.977 | locus YOR080W, strain dia2, stronger effect = lower value 0.961 | locus YOR083W, strain WHI5, stronger effect = lower value 1.02 | locus YOR106W, strain vam3, stronger effect = lower value 0.986 | locus YOR265W, strain rbl2, stronger effect = lower value 0.981 | locus YOR270C, strain vph1, stronger effect = lower value 0.899 | locus YOR290C, strain snf2, stronger effect = lower value 0.899 | locus YPL051W, strain arl3, stronger effect = lower value 1 | locus YPL078C, strain atp4, stronger effect = lower value 0.984 | locus YPL106C, strain sse1, stronger effect = lower value 0.946 | locus YPL240C, strain hsp82, stronger effect = lower value 0.987
